Results on 20 compounds are retold here after PubChem BioAssay.

Unmarked numbers belong to inactive results. Inconclusive results are not listed. The source made the active and inactive calls. Unless noted, the limit is not given here; nearly all actives have AC50 up to about 30 µM.

One experiment has as its system Aerobactin synthetase IucA (Klebsiella pneumoniae). Put plainly: IucA aerobactin synthetase inhibitors, biochemical, Tocris library, absorbance (AID 1345561; call rule not given here;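 also: 100% = enzyme without compound and 0% = no enzyme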). The settings on record: purified IucA enzyme assay, absorbance (OD) read-out; stronger effect = lower value;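 tested at 8 µM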.
Regarding `N=c1nc(N2CCCCC2)cc(N)n1O`, the remaining activity (as a rule, the signal under treatment as a percentage of the control signal) is 109%.

For `CC(C)NCC(O)COc1cccc2[nH]ccc12` (configuration not stated), the remaining activity was 101%.

On to `COc1ccccc1N1CCN(CCCCNC(=O)c2ccc(-c3ccc(C(C)=O)cc3)cc2)CC1`, for which the remaining activity was 111%.

Take `CN(C)C(=O)C(CCN1CCC(O)(c2ccc(Cl)cc2)CC1)(c1ccccc1)c1ccccc1`: the remaining activity is 118%.

Take `C[C@@H](C1=C(CCN(C)C)Cc2ccccc21)c1ccccn1`: the remaining activity is 105%.

`O=C(CCCN1CCC(O)(c2ccc(Cl)cc2)CC1)c1ccc(F)cc1`: the remaining activity is 128%.

With `CCN(CC)CCOc1ccc(Cc2ccccc2)cc1`, the remaining activity was 100%.

Turning to `COc1ccc2cc([C@H](C)C(=O)O)ccc2c1`, the remaining activity is 75.8%.

On to `CN1CCN(C2=Nc3cc(Cl)ccc3Nc3ccccc32)CC1`, for which the remaining activity is 121%.

With `COC(=O)C1=C(C)NC(C)=C(C(=O)OC)C1c1ccccc1[N+](=O)[O-]`, the remaining activity is 121%.

System in a further experiment: not listed separately
Put plainly: growth inhibition of DIPG glioma cells, dose response, cell-based, SU-DIPG-XVII, MIPE5.0, CellTiter-Glo, qHTS (AID 1347060; cut-off not given, nearly all actives have AC50 up to about 26 µM). The settings on record: SU-DIPG-XVII viability, CellTiter-Glo ATP luminescence. (In ATP-based viability assays light output follows the ATP content of the culture.)
`COCCCOc1ccnc(CS(=O)c2nc3ccccc3[nH]2)c1C` (configuration not stated): the outcome was inactive.

On to `Cc1ccc(-n2nc(C(C)(C)C)cc2NC(=O)Nc2ccc(OCCN3CCOCC3)c3ccccc23)cc1`, for which the compound was called inactive.

Take `CCCC(CCC)C(=O)O`: the compound was classed as inactive.

In the case of `CC(C)(C)NCC(O)c1ccc(O)c(CO)c1` (configuration not stated), the outcome was inactive.

Consider `COc1ccc2cc([C@H](C)C(=O)O)ccc2c1`, for which the compound was called inactive.

Take `COc1c2occc2cc2ccc(=O)oc12`: the compound was called inactive.

For the compound `NC(=O)c1cccnc1`, the call was inactive.

For the compound `CC(C(=O)O)c1cccc(C(=O)c2ccccc2)c1` (configuration not stated), the result was inactive.

System in a further experiment: not listed separately
Put plainly: growth inhibition of DIPG glioma cells, dose response, cell-based, SU-DIPG-XIII, MIPE4.0, CellTiter-Glo, qHTS (AID 1347061; cut-off not given, nearly all actives have AC50 up to about 37 µM;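 also: cells exposed to compound for 48 hours before readout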). As to conditions: SU-DIPG-XIII viability, CellTiter-Glo ATP luminescence.
For `COCCCOc1ccnc(CS(=O)c2nc3ccccc3[nH]2)c1C` (configuration not stated), the compound was called inactive.

Take `N=c1nc(N2CCCCC2)cc(N)n1O`: the compound was called inactive.

Consider `Cc1ccc(-n2nc(C(C)(C)C)cc2NC(=O)Nc2ccc(OCCN3CCOCC3)c3ccccc23)cc1`, for which the AC50 (as a rule, the concentration at which the activity in the assay is half-maximal) was 13.2 µM (active).

`CCn1cc(C(=O)O)c(=O)c2ccc(C)nc21`: the result was inactive.

Take `CN(C)C(=O)C(CCN1CCC(O)(c2ccc(Cl)cc2)CC1)(c1ccccc1)c1ccccc1`: the result was inactive.

For the compound `Cc1cc(NS(=O)(=O)c2ccc(N)cc2)no1`, the concentration at half-maximal activity (AC50) was 2.96 µM (active).

On to `CCCC(CCC)C(=O)O`, for which the outcome was inactive.

As to `O=C(CCCN1CCC(O)(c2ccc(Cl)cc2)CC1)c1ccc(F)cc1`, the result was inactive.

For `CC(C)(C)NCC(O)c1ccc(O)c(CO)c1` (configuration not stated), the compound was classed as inactive.

For `COc1ccc2cc([C@H](C)C(=O)O)ccc2c1`, the compound was classed as inactive.

Consider `COc1c2occc2cc2ccc(=O)oc12`, for which the outcome was inactive.

System in a further experiment: not listed separately
Put plainly: growth inhibition of DIPG glioma cells, dose response, cell-based, JHH-DIPG-1, MIPE4.0, CellTiter-Glo, qHTS (AID 1347062; cut-off not given, nearly all actives have AC50 up to about 27 µM;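 as to AC50: cells exposed to compound for two days before readout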). The settings on record: JHH-DIPG-1 viability, CellTiter-Glo ATP luminescence.
Take `COCCCOc1ccnc(CS(=O)c2nc3ccccc3[nH]2)c1C` (configuration not stated): the compound was classed as inactive.

Turning to `N=c1nc(N2CCCCC2)cc(N)n1O`, the result was inactive.

For the compound `Cc1ccc(-n2nc(C(C)(C)C)cc2NC(=O)Nc2ccc(OCCN3CCOCC3)c3ccccc23)cc1`, the compound was called inactive.

Take `CCn1cc(C(=O)O)c(=O)c2ccc(C)nc21`: the result was inactive.

Consider `CN(C)C(=O)C(CCN1CCC(O)(c2ccc(Cl)cc2)CC1)(c1ccccc1)c1ccccc1`, for which the AC50 is 20.9 µM (active).

For `Cc1cc(NS(=O)(=O)c2ccc(N)cc2)no1`, the result was inactive.

In the case of `CC(C)(C)NCC(O)c1ccc(O)c(CO)c1` (configuration not stated), the call was inactive.

For `COc1ccc2cc([C@H](C)C(=O)O)ccc2c1`, the outcome was inactive.

Turning to `COc1c2occc2cc2ccc(=O)oc12`, the compound was classed as inactive.

In the case of `NC(=O)c1cccnc1`, the call was inactive.

As to `CC(C)OC(=O)C(C)(C)Oc1ccc(C(=O)c2ccc(Cl)cc2)cc1`, the call was inactive.

Turning to `CN1CCN(C2=Nc3cc(Cl)ccc3Nc3ccccc32)CC1`, the call was inactive.

System in another experiment: not listed separately
Put plainly: growth inhibition of DIPG glioma cells, dose response, cell-based, SU-DIPG-IV, MIPE4.0, CellTiter-Glo, qHTS (AID 1347063).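 Also: compound exposure lasted 48 hours before the viability readout.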 As to conditions: SU-DIPG-IV viability, CellTiter-Glo ATP luminescence.
As for `COCCCOc1ccnc(CS(=O)c2nc3ccccc3[nH]2)c1C` (configuration not stated), the result was inactive.

On to `N=c1nc(N2CCCCC2)cc(N)n1O`, for which the compound was classed as inactive.

With `Cc1ccc(-n2nc(C(C)(C)C)cc2NC(=O)Nc2ccc(OCCN3CCOCC3)c3ccccc23)cc1`, the compound was classed as inactive.

`CN(C)C(=O)C(CCN1CCC(O)(c2ccc(Cl)cc2)CC1)(c1ccccc1)c1ccccc1`: the compound was called inactive.

For the compound `Cc1cc(NS(=O)(=O)c2ccc(N)cc2)no1`, the result was inactive.

In the case of `O=C(CCCN1CCC(O)(c2ccc(Cl)cc2)CC1)c1ccc(F)cc1`, the call was inactive.

As to `CC(C)(C)NCC(O)c1ccc(O)c(CO)c1` (configuration not stated), the outcome was inactive.

As to `COc1ccc2cc([C@H](C)C(=O)O)ccc2c1`, the result was inactive.

On to `COc1c2occc2cc2ccc(=O)oc12`, for which the compound was classed as inactive.

Regarding `NC(=O)c1cccnc1`, the outcome was inactive.

Consider `CC(C)OC(=O)C(C)(C)Oc1ccc(C(=O)c2ccc(Cl)cc2)cc1`, for which the call was inactive.

For `CC(C(=O)O)c1cccc(C(=O)c2ccccc2)c1` (configuration not stated), the call was inactive.

Take `CN1CCN(C2=Nc3cc(Cl)ccc3Nc3ccccc32)CC1`: the compound was classed as inactive.

System in another experiment: not listed separately
Put plainly: growth inhibition of DIPG glioma cells, dose response, cell-based, SU-DIPG-XIII, MIPE5.0, CellTiter-Glo, qHTS (AID 1347064; cut-off not given, nearly all actives have AC50 up to about 23 µM). As to conditions: SU-DIPG-XIII viability, CellTiter-Glo ATP luminescence.
With `Cc1ccc(-n2nc(C(C)(C)C)cc2NC(=O)Nc2ccc(OCCN3CCOCC3)c3ccccc23)cc1`, the compound was classed as inactive.

On to `CN(C)C(=O)C(CCN1CCC(O)(c2ccc(Cl)cc2)CC1)(c1ccccc1)c1ccccc1`, for which the result was inactive.

Consider `CC(C)(C)NCC(O)c1ccc(O)c(CO)c1` (configuration not stated), for which the call was inactive.

Consider `CCN(CC)CCOc1ccc(Cc2ccccc2)cc1`, for which the compound was called inactive.

Take `COc1c2occc2cc2ccc(=O)oc12`: the compound was called inactive.

As for `NC(=O)c1cccnc1`, the compound was called inactive.

On to `CC(C)OC(=O)C(C)(C)Oc1ccc(C(=O)c2ccc(Cl)cc2)cc1`, for which the call was inactive.

In the case of `CC(C(=O)O)c1cccc(C(=O)c2ccccc2)c1` (configuration not stated), the compound was classed as inactive.
